40 compounds from PubChem BioAssay (NCATS) can be followed below.

For some of these results: Results with a measured potency or affinity are listed apart. Calls of active or inactive are those of the source. The call rests on the fitted dose curve.

For one assay the following is noted: Ebola virus entry assay, blue channel fluorescence.
Turning to `S=c1nc[nH]c2nc[nH]c12`, the compound was called inactive.

In the case of `CC1COc2c(N3CCN(C)CC3)c(F)cc3c(=O)c(C(=O)O)cn1c23` (stereo not given), the compound was classed as inactive.

Regarding `NC(N)=NC(=O)Cc1c(Cl)cccc1Cl`, the result was inactive.

With `CN1C(CSCC(F)(F)F)Nc2cc(Cl)c(S(N)(=O)=O)cc2S1(=O)=O` (stereo not given), the call was inactive.

Consider `NC(=O)c1cnccn1`, for which the compound was classed as inactive.

For the compound `CCN(CC)C(=O)/C(C#N)=C/c1cc(O)c(O)c([N+](=O)[O-])c1`, the call was inactive.

With `C[C@]1(O)CC[C@H]2[C@@H]3CCC4=CC(=O)CC[C@]4(C)[C@@]3(F)[C@@H](O)C[C@@]21C`, the compound was classed as inactive.

In the case of `CC(C)N(CCC(C(N)=O)(c1ccccc1)c1ccccn1)C(C)C` (stereo not given), the call was inactive.

As for `NS(=O)(=O)c1cc(C2(O)NC(=O)c3ccccc32)ccc1Cl` (stereo not given), the compound was classed as inactive.

For the compound `COc1cc(C(=O)NS(=O)(=O)c2ccccc2C)ccc1Cc1cn(C)c2ccc(NC(=O)OC3CCCC3)cc12`, the compound was classed as inactive.

For orientation: AC50 means the concentration at which the activity in the assay is half-maximal. For the compound `CNCCCC12CCC(c3ccccc31)c1ccccc12`, the AC50 is 3.16 µM (active).

As to `CCS(=O)(=O)CCn1c([N+](=O)[O-])cnc1C`, the compound was called inactive.

As to `COc1c(N2C[C@@H]3CCCN[C@@H]3C2)c(F)cc2c(=O)c(C(=O)O)cn(C3CC3)c12`, the call was inactive.

For the compound `CN1C[C@H](C(=O)N[C@]2(C)O[C@@]3(O)[C@@H]4CCCN4C(=O)[C@H](Cc4ccccc4)N3C2=O)C=C2c3cccc4[nH]cc(c34)C[C@H]21`, the result was inactive.

With `COC(=O)C(c1ccccc1)C1CCCCN1` (stereo not given), the compound was classed as inactive.

For another assay the following is noted: Ebola virus entry assay, green fluorescence channel.
Consider `C#CCN[C@@H]1CCc2ccccc21`, for which the compound was classed as inactive.

Turning to `CCc1cc(C(N)=S)ccn1`, the result was inactive.

For the compound `C=CCN1C[C@H](C(=O)N(CCCN(C)C)C(=O)NCC)C[C@@H]2c3cccc4[nH]cc(c34)C[C@H]21`, the compound was classed as inactive.

As to `CCC1(C)CC(=O)NC1=O` (stereo not given), the call was inactive.

Consider `Clc1ccc2nsnc2c1NC1=NCCN1`, for which the call was inactive.

On to `Nc1ccn([C@@H]2O[C@H](CO)[C@@H](O)C2O)c(=O)n1` (stereo not given in full), for which the outcome was inactive.

Turning to `C=CCC1([C@H](C)CCC)C(=O)NC(=O)NC1=O`, the outcome was inactive.

For the compound `NCCCCCC(=O)O`, the compound was classed as inactive.

As to `O=C(O)CCCc1ccc(N(CCCl)CCCl)cc1`, the compound was classed as inactive.

Consider `COCCCOc1ccnc(CS(=O)c2nc3ccccc3[nH]2)c1C` (stereo not given), for which the compound was classed as inactive.

As to `Nc1ncn([C@H]2C[C@H](O)[C@@H](CO)O2)c(=O)n1`, the outcome was inactive.

On to `OCCOCCN1CCN(C2=Nc3ccccc3Sc3ccccc32)CC1`, for which the compound was called inactive.

As to `NS(=O)(=O)c1cc2c(cc1C(F)(F)F)NC(Cc1ccccc1)NS2(=O)=O` (stereo not given), the call was inactive.

Regarding `CC(NC(C)(C)C)C(=O)c1cccc(Cl)c1` (stereo not given), the compound was called inactive.

With `CN=C(NC#N)NCCSCc1nc[nH]c1C`, the compound was classed as inactive.

With `C[C@](N)(Cc1ccc(O)cc1)C(=O)O`, the compound was classed as inactive.

Consider `CN1C(C(=O)Nc2ccccn2)=C(O)c2ccccc2S1(=O)=O`, for which the compound was called inactive.

Consider `CO[C@H]1C=CO[C@@]2(C)Oc3c(C)c(O)c4c(O)c(c(/C=N/N5CCN(C6CCCC6)CC5)c(O)c4c3C2=O)NC(=O)/C(C)=C\C=C[C@H](C)[C@H](O)[C@@H](C)[C@@H](O)[C@@H](C)[C@H](OC(C)=O)[C@@H]1C`, for which the compound was called inactive.

On to `Cc1nnc(SCC2=C(C(=O)O)N3C(=O)[C@@H](NC(=O)Cn4cnnn4)[C@H]3SC2)s1`, for which the call was inactive.

Take `O=C1CN(/N=C/c2ccc([N+](=O)[O-])o2)C(=O)N1`: the outcome was inactive.

Turning to `Nc1ccc(S(=O)(=O)c2ccc(N)cc2)cc1`, the call was inactive.

For the compound `NS(=O)(=O)c1cc(Cl)c(Cl)c(S(N)(=O)=O)c1`, the outcome was inactive.

Consider `C=C[C@H]1CN2CC[C@H]1C[C@H]2[C@H](O)c1ccnc2ccc(OC)cc12`, for which the compound was classed as inactive.

`NCC[C@H](O)C(=O)N[C@@H]1C[C@H](N)[C@@H](O[C@H]2O[C@H](CN)[C@@H](O)[C@H](O)[C@@H]2O)[C@H](O)[C@@H]1O[C@H]1O[C@H](CO)[C@@H](O)[C@H](N)[C@@H]1O`: the call was inactive.

With `CCn1cc(C(=O)O)c(=O)c2cc(F)c(N3CCNC(C)C3)c(F)c21` (stereo not given), the compound was called inactive.

As for `S=c1nc[nH]c2nc[nH]c12`, the outcome was inactive.

As for `CC1COc2c(N3CCN(C)CC3)c(F)cc3c(=O)c(C(=O)O)cn1c23` (stereo not given), the compound was called inactive.

In the case of `NC(N)=NC(=O)Cc1c(Cl)cccc1Cl`, the outcome was inactive.

In the case of `CN1C(CSCC(F)(F)F)Nc2cc(Cl)c(S(N)(=O)=O)cc2S1(=O)=O` (stereo not given), the outcome was inactive.

With `NC(=O)c1cnccn1`, the compound was called inactive.

As for `CCN(CC)C(=O)/C(C#N)=C/c1cc(O)c(O)c([N+](=O)[O-])c1`, the compound was called inactive.

Consider `C[C@]1(O)CC[C@H]2[C@@H]3CCC4=CC(=O)CC[C@]4(C)[C@@]3(F)[C@@H](O)C[C@@]21C`, for which the result was inactive.

Turning to `CC(C)N(CCC(C(N)=O)(c1ccccc1)c1ccccn1)C(C)C` (stereo not given), the outcome was inactive.

`NS(=O)(=O)c1cc(C2(O)NC(=O)c3ccccc32)ccc1Cl` (stereo not given): the result was inactive.

On to `COc1cc(C(=O)NS(=O)(=O)c2ccccc2C)ccc1Cc1cn(C)c2ccc(NC(=O)OC3CCCC3)cc12`, for which the outcome was inactive.

For `CNCCCC12CCC(c3ccccc31)c1ccccc12`, the compound was classed as inactive.

With `CCS(=O)(=O)CCn1c([N+](=O)[O-])cnc1C`, the outcome was inactive.

Turning to `COc1c(N2C[C@@H]3CCCN[C@@H]3C2)c(F)cc2c(=O)c(C(=O)O)cn(C3CC3)c12`, the result was inactive.

In the case of `CN1C[C@H](C(=O)N[C@]2(C)O[C@@]3(O)[C@@H]4CCCN4C(=O)[C@H](Cc4ccccc4)N3C2=O)C=C2c3cccc4[nH]cc(c34)C[C@H]21`, the call was inactive.

As to `COC(=O)C(c1ccccc1)C1CCCCN1` (stereo not given), the result was inactive.
